# According to the supplement of paper PMC8728848:
# This is one part of a sample in which the strongest signals are shown more often than they occur.
# B1: Epa1to9 (Candida glabrata) (protein)
# chain: MGSSHHHHHHSSGLVPRGSHMTSSNDISLASKDPTTFPLGCSPDITTPKKGLSMELYSYDFRKKGSYPCWDAAYLDPNYPRTGYKSHRLLAKVDGVTGNINFYYHATKGCTPQLGHLPASYNYPKPLTMTNFTMLLYGYFRPKVTGFHTFTISADDLLFVNFGAGNAFDCCRRDSSADHFGNYQAYAIWGSKTAKDELTVHLDAGVYYPIRLFYNNRDYHGALSFTFKTESNENTVSDFSEYFFSLDDTEEGCPGLISYD
# Columns and labels:
# Assay in all cases: glycan array binding signal (z-score within array); higher = stronger binding
# Details in all cases: glycan notation: IUPAC condensed, linker removed
# Gal6S(b1-4)Glc = biological target: Gal6S(b1-4)Glc
# In short: (§1)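 From the Consortium for Functional Glycomics database, 3228 arrays were curated, keeping only those whose protein sequence was available. Binding is given as a within-array Z-score averaged across arrays sharing a protein sequence and across linkers. Negative Z-scores can be read as non-binding.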
# Gal6S(b1-4)Glc6S = biological target: Gal6S(b1-4)Glc6S
# In short: as §1
# Gal6S(b1-4)GlcNAc = biological target: Gal6S(b1-4)GlcNAc
# In short: as §1
# Gal6S(b1-4)GlcNAc6S = biological target: Gal6S(b1-4)GlcNAc6S
# In short: as §1
# GalNAc3S(b1-4)GlcNAc3S = biological target: GalNAc3S(b1-4)GlcNAc3S
# In short: as §1
# GalNAc4S6S(b1-4)GlcNAc = biological target: GalNAc4S6S(b1-4)GlcNAc
# In short: as §1
# Glc(b1-6)Glc = biological target: Glc(b1-6)Glc
# In short: as §1
# GlcA(b1-3)Gal = biological target: GlcA(b1-3)Gal
# In short: as §1
# GlcA(b1-3)GlcNAc = biological target: GlcA(b1-3)GlcNAc
# In short: as §1
# [1] = biological target: GlcA3S(b1-3)Gal(b1-4)GlcNAc(b1-3)Gal(b1-4)Glc
# In short: as §1
# [2] = biological target: GlcNAc(b1-2)Man(a1-3)[GlcNAc(b1-4)][GlcNAc(b1-2)Man(a1-6)]Man(b1-4)GlcNAc(b1-4)[Fuc(a1-6)]GlcNAc
# In short: as §1
# [3] = biological target: GlcNAc(b1-2)[GlcNAc(b1-4)]Man(a1-3)[GlcNAc(b1-2)Man(a1-6)]Man(b1-4)GlcNAc(b1-4)GlcNAc
# In short: as §1
# [4] = biological target: GlcNAc(b1-2)[GlcNAc(b1-6)]Man(a1-6)[GlcNAc(b1-2)Man(a1-3)]Man(b1-4)GlcNAc(b1-4)GlcNAc
# In short: as §1
# GlcNAc(b1-3)GalNAc = biological target: GlcNAc(b1-3)GalNAc
# In short: as §1
# Kdn(a2-3)Gal(b1-3)GalNAc = biological target: Kdn(a2-3)Gal(b1-3)GalNAc
# In short: as §1
# Man(a1-3)[Man(a1-6)]Man = biological target: Man(a1-3)[Man(a1-6)]Man
# In short: as §1
# [5] = biological target: Man(a1-3)[Man(a1-6)]Man(b1-4)GlcNAc(b1-4)[Fuc(a1-6)]GlcNAc
# In short: as §1
# [6] = biological target: Neu5Ac(a2-3)Gal(b1-3)GlcNAc(b1-2)Man
# In short: as §1
# [7] = biological target: Neu5Ac(a2-3)Gal(b1-4)GlcNAc(b1-2)Man(a1-3)[Neu5Ac(a2-6)Gal(b1-4)GlcNAc(b1-2)Man(a1-6)]Man(b1-4)GlcNAc(b1-4)GlcNAc
# In short: as §1
# [8] = biological target: Neu5Ac(a2-3)Gal(b1-4)[Fuc(a1-3)]GlcNAc6S
# In short: as §1
# [9] = biological target: Neu5Ac(a2-6)Gal(b1-4)GlcNAc(b1-2)Man(a1-3)[Gal(b1-4)GlcNAc(b1-2)Man(a1-6)]Man(b1-4)GlcNAc(b1-4)GlcNAc
# In short: as §1
# [10] = biological target: Neu5Ac(a2-6)Gal(b1-4)GlcNAc(b1-3)Gal(b1-4)GlcNAc(b1-3)Gal(b1-4)GlcNAc(b1-2)Man(a1-3)[Neu5Ac(a2-6)Gal(b1-4)GlcNAc(b1-3)Gal(b1-4)GlcNAc(b1-3)Gal(b1-4)GlcNAc(b1-2)Man(a1-6)]GalNAc
# In short: as §1
# Neu5Ac(a2-6)GalNAc = biological target: Neu5Ac(a2-6)GalNAc
# In short: as §1
# Neu5Ac(b2-6)GalNAc = biological target: Neu5Ac(b2-6)GalNAc
# In short: as §1
# [11] = biological target: Neu5Gc(a2-8)Neu5Ac(a2-3)Gal(b1-4)GlcNAc
# In short: as §1
binder,measurement,setting,value
B1,glycan array binding signal (z-score),Gal6S(b1-4)Glc,5.05
same,glycan array binding signal (z-score),Gal6S(b1-4)Glc6S,7.26
same,glycan array binding signal (z-score),Gal6S(b1-4)GlcNAc,4.98
same,glycan array binding signal (z-score),Gal6S(b1-4)GlcNAc6S,10.6
same,glycan array binding signal (z-score),GalNAc3S(b1-4)GlcNAc3S,-0.353
same,glycan array binding signal (z-score),GalNAc4S6S(b1-4)GlcNAc,-0.346
same,glycan array binding signal (z-score),Glc(b1-6)Glc,-0.333
same,glycan array binding signal (z-score),GlcA(b1-3)Gal,-0.315
same,glycan array binding signal (z-score),GlcA(b1-3)GlcNAc,-0.346
same,glycan array binding signal (z-score),[1],-0.35
same,glycan array binding signal (z-score),[2],-0.354
same,glycan array binding signal (z-score),[3],-0.295
same,glycan array binding signal (z-score),[4],-0.344
same,glycan array binding signal (z-score),GlcNAc(b1-3)GalNAc,-0.352
same,glycan array binding signal (z-score),Kdn(a2-3)Gal(b1-3)GalNAc,-0.38
same,glycan array binding signal (z-score),Man(a1-3)[Man(a1-6)]Man,-0.287
same,glycan array binding signal (z-score),[5],-0.339
same,glycan array binding signal (z-score),[6],-0.33
same,glycan array binding signal (z-score),[7],-0.322
same,glycan array binding signal (z-score),[8],-0.36
same,glycan array binding signal (z-score),[9],-0.246
same,glycan array binding signal (z-score),[10],-0.309
same,glycan array binding signal (z-score),Neu5Ac(a2-6)GalNAc,-0.343
same,glycan array binding signal (z-score),Neu5Ac(b2-6)GalNAc,-0.346
same,glycan array binding signal (z-score),[11],-0.338
